Where “and” joins values, the source holds several entries; their conditions need not be identical. Equal entries are not always repeated. Unmarked numbers belong to inactive results. Results filed as inconclusive are left out. Calls of active or inactive are those of the source. Unless noted, calls come from the whole dose curve; as a rule, active = well fitted curve in the direction sought with a large enough effect in the repeat runs; inconclusive = weak or mixed curves; inactive = no such curve, though single readings can be large; an effect the other way counts as inactive or inconclusive.
Biological target: Peroxisome proliferator-activated receptor alpha (Homo sapiens) (UniProt Q07869)
Sequence (Q07869 whole entry, looked up): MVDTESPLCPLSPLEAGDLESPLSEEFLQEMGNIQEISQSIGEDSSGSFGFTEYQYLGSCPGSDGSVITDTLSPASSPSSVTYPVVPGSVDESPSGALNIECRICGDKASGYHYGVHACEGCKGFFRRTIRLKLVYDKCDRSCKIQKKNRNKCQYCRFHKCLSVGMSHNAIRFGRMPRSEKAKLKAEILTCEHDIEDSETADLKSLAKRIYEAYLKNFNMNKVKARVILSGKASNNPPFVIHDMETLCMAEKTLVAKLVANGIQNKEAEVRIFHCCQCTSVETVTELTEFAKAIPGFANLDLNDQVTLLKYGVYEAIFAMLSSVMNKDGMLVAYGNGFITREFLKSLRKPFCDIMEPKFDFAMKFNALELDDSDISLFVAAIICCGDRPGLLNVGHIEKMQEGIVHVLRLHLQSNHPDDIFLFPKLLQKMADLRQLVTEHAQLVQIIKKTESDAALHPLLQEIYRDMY
Test: qHTS assay for small molecule agonists of the peroxisome proliferator-activated receptor alpha (PPARalpha) signaling pathway (AID 651778; active = well fitted curve in the direction sought with a large enough effect; an effect the other way counts as inactive or inconclusive)
Details: PathHunter PPARalpha complementation, chemiluminescence, 6 h; max response: active compounds read high
How it was run: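 Cells plated at 2,000/well and held overnight at 37 C, 5% CO2, then compound added by pin tool for 6 hr; after PathHunter detection reagent and 60 min at room temperature, chemiluminescence from enzyme complementation was read.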
Note: % of control where 0% means no effect.

Structure (SMILES) | max response
C/C(=N\NC(=O)Nc1cc(F)cc(F)c1)c1ncccc1C(=O)O | 0.136% and -0.453%
CCCC1COC(Cn2cncn2)(c2ccc(Cl)cc2Cl)O1 (centres undefined) | -0.724% and -0.169%
Cc1cnc(C2=NC(C)(C(C)C)C(=O)N2)c(C(=O)O)c1 (centres undefined) | -1.29% and -1.68%
O=S(=O)(c1ccc(O)cc1)c1ccc(O)cc1 | -4.37%
CCOP(=O)(O)C(N)=O | -1.31%
COc1ccc(O)c(C(C)(C)C)c1 | 1.63%
Clc1ccc([C@]2(Cn3cncn3)C[C@@H](Br)CO2)c(Cl)c1 | -0.572% and -0.644%
CCOP(=O)(SC(C)CC)SC(C)CC (centres undefined) | -1.1%
CNC(=O)Oc1cccc2c1OC(C)(C)C2O (centres undefined) | -1.14%
C/C(=N\C(N)=O)N(C)Cc1ccc(Cl)nc1 | -1.45%
O=S1OC[C@@H]2[C@H](CO1)[C@@]1(Cl)C(Cl)=C(Cl)[C@]2(Cl)C1(Cl)Cl (some centres undefined) | -0.211% and 0.181%
FC(F)(F)c1ccc(OCCCOc2c(Cl)cc(OCC=C(Cl)Cl)cc2Cl)nc1 | -0.598%
C=CCC1=C(C)[C@@H](OC(=O)[C@@H]2[C@@H](C=C(C)C)C2(C)C)CC1=O | 2.33%
Cc1ccccc1C(=O)Nc1cccc(OC(C)C)c1 | -0.819%
Nc1ccc([N+](=O)[O-])cc1Cl | -5.45%
CCCCC(CC)C(=O)Cl (centres undefined) | -0.947%
CCNc1nc(NC(C)(C)C)nc(SC)n1 | 1.46%
CCOP(=O)(OCC)SCSCC | -4.89%
CCOP(=O)(OCC)SCSC(C)(C)C | 0.241%
CNC(=O)Oc1ccc(N(C)C)c(C)c1 | -2.96%
COC(=O)c1ccccc1CS(=O)(=O)NC(=O)Nc1nc(OC)cc(OC)n1 | -0.343%
CCOP(=S)(OCC)Oc1cnc2ccccc2n1 | -1.06%
CCOP(=S)(S)OCC | -2.08%
CCCCN(CC)C(=O)SCCC | 0.725%
O=[N+]([O-])c1ccc(Oc2ccc(C(F)(F)F)cc2[N+](=O)[O-])cc1 | -0.519%
C/C=C(\C)C(=O)O[C@H]1C[C@@H](OC(C)=O)[C@@]2(C(=O)OC)CO[C@H]3[C@@H](O)[C@@](C)([C@]45O[C@@]4(C)[C@H]4C[C@@H]5O[C@@H]5OC=C[C@@]54O)[C@H]4[C@]1(CO[C@]4(O)C(=O)OC)[C@@H]32 | -3.71%
C=CC1(C)OC(=O)N(c2cc(Cl)cc(Cl)c2)C1=O (centres undefined) | -2.56%

Tested on: not listed separately
Test: qHTS assay for small molecule agonists of the antioxidant response element (ARE) signaling pathway measured by Nrf2-dependant transcriptional activity (AID 720636);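 note: HepG2 cells with an ARE-driven luciferase reporter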
Details: ARE-luc HepG2, Nrf2 luciferase reporter, 16 h; series mostly up to 92.4 µM; activation: at the top concentration
How it was run: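 Nrf2-dependent transcription is measured in ARE-luc HepG2 cells: compound is applied for 16 hr at 37 C after a 6 hr attachment period, and luciferase activity is quantified by luminescence using ONE-Glo.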

Structure (SMILES) | Potency | activation [%]
C/C(=N\NC(=O)Nc1cc(F)cc(F)c1)c1ncccc1C(=O)O | inactive | –
CCCC1COC(Cn2cncn2)(c2ccc(Cl)cc2Cl)O1 (centres undefined) | inactive | –
Cc1cnc(C2=NC(C)(C(C)C)C(=O)N2)c(C(=O)O)c1 (centres undefined) | inactive | –
O=S(=O)(c1ccc(O)cc1)c1ccc(O)cc1 | – | 0.205
CCOP(=O)(O)C(N)=O | – | 0.0986
CCOc1nc(NC)nc(NC(=O)NS(=O)(=O)c2ccccc2C(=O)OC)n1 | – | -1.11
COc1ccc(O)c(C(C)(C)C)c1 | – | 0.884
CCOP(=S)(OCC)SCC(=O)NC(C)C | – | 0.592
NS(=O)(=O)C(F)(F)C(F)(F)C(F)(F)C(F)(F)C(F)(F)C(F)(F)C(F)(F)C(F)(F)F | – | 2.07
Clc1ccc([C@]2(Cn3cncn3)C[C@@H](Br)CO2)c(Cl)c1 | inactive | –
CCOP(=O)(SC(C)CC)SC(C)CC (centres undefined) | – | -0.924
CNC(=O)Oc1cccc2c1OC(C)(C)C2O (centres undefined) | – | 1.46
C/C(=N\C(N)=O)N(C)Cc1ccc(Cl)nc1 | – | 0.217
O=S1OC[C@@H]2[C@H](CO1)[C@@]1(Cl)C(Cl)=C(Cl)[C@]2(Cl)C1(Cl)Cl (some centres undefined) | inactive | –
C=CCC1=C(C)[C@@H](OC(=O)[C@@H]2[C@@H](C=C(C)C)C2(C)C)CC1=O | – | 1.57
Nc1ccc([N+](=O)[O-])cc1Cl | – | 0.924
CCCCC(CC)C(=O)Cl (centres undefined) | – | -0.0143
CCNc1nc(NC(C)(C)C)nc(SC)n1 | – | -0.0897
CCOP(=O)(OCC)SCSCC | – | -0.999
CCOP(=O)(OCC)SCSC(C)(C)C | – | -0.115
CNC(=O)Oc1ccc(N(C)C)c(C)c1 | – | 2.93
COC(=O)c1ccccc1CS(=O)(=O)NC(=O)Nc1nc(OC)cc(OC)n1 | – | -0.027
Cc1cc(Cl)ccc1OCC(=O)O | inactive | –
CCOP(=S)(S)OCC | – | -0.223
CCCCN(CC)C(=O)SCCC | – | -1.18
C/C=C(\C)C(=O)O[C@H]1C[C@@H](OC(C)=O)[C@@]2(C(=O)OC)CO[C@H]3[C@@H](O)[C@@](C)([C@]45O[C@@]4(C)[C@H]4C[C@@H]5O[C@@H]5OC=C[C@@]54O)[C@H]4[C@]1(CO[C@]4(O)C(=O)OC)[C@@H]32 | – | 0.251
C=CC1(C)OC(=O)N(c2cc(Cl)cc(Cl)c2)C1=O (centres undefined) | – | -0.091

Source: PubChem BioAssay (NCATS)
